Consider 8 molecules from ChEMBL document CHEMBL3988442, “University of Dundee, Small-Polar-MMV Screening Library” (2021).

Set-up in all cases: scale not given: direction of the effect not stated beside the values
The target in test [1] is Protein translocase subunit SecA (Escherichia coli (strain K12)) (UniProt P10408). Description: Assay to Identify E. coli SecA ATPase Inhibitors. The test is classed as functional. Particulars: 30 µM.
Test [2] has as its target T1, Ubiquitin-activating enzyme e1, putative (Leishmania donovani (strain BPK282A1)) (UniProt E9BSI1).
T1 sequence (whole entry): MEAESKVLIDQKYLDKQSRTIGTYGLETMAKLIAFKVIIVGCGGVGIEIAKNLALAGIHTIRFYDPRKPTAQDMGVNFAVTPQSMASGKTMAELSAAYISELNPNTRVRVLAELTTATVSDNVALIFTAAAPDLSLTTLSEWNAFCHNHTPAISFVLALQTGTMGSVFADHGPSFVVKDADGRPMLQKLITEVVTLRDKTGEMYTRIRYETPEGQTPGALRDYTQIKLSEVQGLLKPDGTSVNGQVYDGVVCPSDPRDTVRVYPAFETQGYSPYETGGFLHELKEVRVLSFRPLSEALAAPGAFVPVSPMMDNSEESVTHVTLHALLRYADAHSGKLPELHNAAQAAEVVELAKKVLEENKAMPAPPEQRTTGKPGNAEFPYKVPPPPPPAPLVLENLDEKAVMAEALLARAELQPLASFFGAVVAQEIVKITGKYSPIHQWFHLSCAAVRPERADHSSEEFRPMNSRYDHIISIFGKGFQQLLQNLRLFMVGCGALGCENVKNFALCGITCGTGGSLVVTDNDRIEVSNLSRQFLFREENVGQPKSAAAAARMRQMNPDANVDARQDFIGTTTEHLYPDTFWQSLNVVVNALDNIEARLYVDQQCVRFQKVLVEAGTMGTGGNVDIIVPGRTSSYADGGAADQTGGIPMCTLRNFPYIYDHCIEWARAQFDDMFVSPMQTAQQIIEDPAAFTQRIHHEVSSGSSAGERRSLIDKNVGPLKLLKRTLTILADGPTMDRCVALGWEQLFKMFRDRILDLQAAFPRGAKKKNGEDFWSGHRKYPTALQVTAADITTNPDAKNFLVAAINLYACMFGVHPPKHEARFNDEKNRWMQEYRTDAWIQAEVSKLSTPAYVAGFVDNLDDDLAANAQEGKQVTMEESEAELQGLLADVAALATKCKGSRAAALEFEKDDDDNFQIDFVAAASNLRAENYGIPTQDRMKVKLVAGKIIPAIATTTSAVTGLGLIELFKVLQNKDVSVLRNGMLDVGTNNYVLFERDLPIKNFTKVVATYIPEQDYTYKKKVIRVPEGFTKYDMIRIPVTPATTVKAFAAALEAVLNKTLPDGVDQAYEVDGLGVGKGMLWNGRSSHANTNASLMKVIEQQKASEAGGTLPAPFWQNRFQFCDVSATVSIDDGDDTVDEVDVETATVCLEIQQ
In words: Leishmania donovani Ubiquitin Activating Enzyme (LdE1). It is filed as functional. Particulars: 30 µM.

In test [3] the target is AMP-activated protein kinase, AMPK (Homo sapiens) (UniProt P54646+O43741+P54619+Q9UGJ0+Q9Y478+Q13131+Q9UGI9). Description: AMP-dependent Kinase enzyme assay. An in vitro enzyme assay that detects ADP turnover that is directly proportional to AMPK activity. This uses naive AMPK that is activated during the assay with MK-8722. It is filed as functional. Particulars: 30 µM.

The target in test [4] is Sialic acid-binding Ig-like lectin 9 (Homo sapiens) (UniProt Q9Y336). In words: Hs-Siglec9 ALPHAscreen SOP 20170721. Conditions: 10 µM. (Bead proximity is the source of the signal in Alpha formats.)
Test [5] relates to Trypanosoma cruzi. In words: Trypanosoma cruzi phosphomannomutase and mannose-1-phosphate guanylyltransferase assay. The test is classed as functional. Conditions: 10 µM.
For test [6], the target named is T2, Arginase-2, mitochondrial (Homo sapiens) (UniProt P78540).
T2 sequence (whole entry): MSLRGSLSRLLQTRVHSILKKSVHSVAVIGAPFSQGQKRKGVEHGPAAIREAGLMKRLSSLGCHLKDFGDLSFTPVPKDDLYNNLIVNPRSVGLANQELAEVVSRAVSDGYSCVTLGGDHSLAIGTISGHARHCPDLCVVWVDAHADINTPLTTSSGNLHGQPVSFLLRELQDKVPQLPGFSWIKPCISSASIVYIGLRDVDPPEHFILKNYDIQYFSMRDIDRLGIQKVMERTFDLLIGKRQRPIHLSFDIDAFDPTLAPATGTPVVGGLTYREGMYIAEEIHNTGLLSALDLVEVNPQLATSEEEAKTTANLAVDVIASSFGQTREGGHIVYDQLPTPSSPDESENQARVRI
In words: in vitro enzyme assay to detect the production of urea directly proportional to the activity of Arginase II. Also: in the data most compounds retested in dose-response had high values. It is filed as functional. Conditions: 33.3 µM.

Test [7] deals with T3, Proteasome subunit beta (Trypanosoma cruzi) (UniProt O96673).
T3 sequence (whole entry): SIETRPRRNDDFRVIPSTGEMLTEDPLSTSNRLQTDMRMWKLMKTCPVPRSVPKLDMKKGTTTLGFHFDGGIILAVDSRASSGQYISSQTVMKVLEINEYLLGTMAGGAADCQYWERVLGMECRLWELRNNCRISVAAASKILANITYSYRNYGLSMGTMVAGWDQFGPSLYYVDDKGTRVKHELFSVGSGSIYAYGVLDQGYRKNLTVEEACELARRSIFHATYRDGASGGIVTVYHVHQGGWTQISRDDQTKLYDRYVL
In words: Trypanosoma cruzi proteasome chymotrypsin-like activity (TcProtChymo) assay. Also: in the data most compounds retested in dose-response had high values. It is filed as functional. Conditions: 9.37 µM.

The species entered for test [8] is Homo sapiens. Description: To identify inhibition of the IFN signalling (Jak-Stat) pathway via expression of an eGFP reporter gene under the control of an IFN-stimulated response element (ISRE) containing MxA promoter. Particulars: 30 µM. It is filed as functional. In general terms: In a reporter assay the amount or activity of a reporter protein is the signal.

Test [9] addresses T4, Tyrosyl-tRNA synthetase, putative (Trypanosoma cruzi (strain CL Brener)) (UniProt Q4DSP6).
T4 sequence (whole entry): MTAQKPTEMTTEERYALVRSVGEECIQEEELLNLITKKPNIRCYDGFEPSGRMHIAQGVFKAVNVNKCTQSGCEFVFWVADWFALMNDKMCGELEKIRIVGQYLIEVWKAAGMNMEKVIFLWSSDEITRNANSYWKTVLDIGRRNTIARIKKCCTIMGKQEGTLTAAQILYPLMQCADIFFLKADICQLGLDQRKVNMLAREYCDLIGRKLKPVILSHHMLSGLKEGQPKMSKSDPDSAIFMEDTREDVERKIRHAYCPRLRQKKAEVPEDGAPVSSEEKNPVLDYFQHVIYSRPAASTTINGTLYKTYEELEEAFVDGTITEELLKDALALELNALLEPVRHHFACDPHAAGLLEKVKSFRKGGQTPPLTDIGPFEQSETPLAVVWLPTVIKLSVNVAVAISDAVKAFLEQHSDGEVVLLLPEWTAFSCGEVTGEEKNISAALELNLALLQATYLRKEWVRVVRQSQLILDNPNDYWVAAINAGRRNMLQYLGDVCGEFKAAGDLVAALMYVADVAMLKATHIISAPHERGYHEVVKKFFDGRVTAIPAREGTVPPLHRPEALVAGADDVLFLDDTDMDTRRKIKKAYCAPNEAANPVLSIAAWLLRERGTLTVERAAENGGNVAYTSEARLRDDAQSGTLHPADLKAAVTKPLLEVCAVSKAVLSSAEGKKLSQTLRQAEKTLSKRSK
Description: Trypanosoma cruzi tyrosyl tRNA synthetase (TcYRS) _High Tyrosine SOP. Also: in the data most compounds retested in dose-response had high values. Conditions: 30 µM. It is filed as functional.

Test [10] deals with T4, Tyrosyl-tRNA synthetase, putative (Trypanosoma cruzi (strain CL Brener)). In words: Trypanosoma cruzi tyrosyl tRNA synthetase (TcYRS) SOP. Conditions: 30 µM. It is filed as functional.
In test [11] the target is Chromo domain-containing protein 1 (Saccharomyces cerevisiae (strain ATCC 204508 / S288c) (Baker's yeast)) (UniProt P32657). In words: ScCHD-1 Enzyme Inhibition Assay. Also: in the data most compounds retested in dose-response had high values. It is filed as functional. Conditions: 30 µM.

For some of these results: Results with a measured potency or affinity are listed apart.

Sequence of Chromo domain-containing protein 1 (Saccharomyces cerevisiae (strain ATCC 204508 / S288c) (Baker's yeast)) (P32657 whole entry, the tested form may be a part): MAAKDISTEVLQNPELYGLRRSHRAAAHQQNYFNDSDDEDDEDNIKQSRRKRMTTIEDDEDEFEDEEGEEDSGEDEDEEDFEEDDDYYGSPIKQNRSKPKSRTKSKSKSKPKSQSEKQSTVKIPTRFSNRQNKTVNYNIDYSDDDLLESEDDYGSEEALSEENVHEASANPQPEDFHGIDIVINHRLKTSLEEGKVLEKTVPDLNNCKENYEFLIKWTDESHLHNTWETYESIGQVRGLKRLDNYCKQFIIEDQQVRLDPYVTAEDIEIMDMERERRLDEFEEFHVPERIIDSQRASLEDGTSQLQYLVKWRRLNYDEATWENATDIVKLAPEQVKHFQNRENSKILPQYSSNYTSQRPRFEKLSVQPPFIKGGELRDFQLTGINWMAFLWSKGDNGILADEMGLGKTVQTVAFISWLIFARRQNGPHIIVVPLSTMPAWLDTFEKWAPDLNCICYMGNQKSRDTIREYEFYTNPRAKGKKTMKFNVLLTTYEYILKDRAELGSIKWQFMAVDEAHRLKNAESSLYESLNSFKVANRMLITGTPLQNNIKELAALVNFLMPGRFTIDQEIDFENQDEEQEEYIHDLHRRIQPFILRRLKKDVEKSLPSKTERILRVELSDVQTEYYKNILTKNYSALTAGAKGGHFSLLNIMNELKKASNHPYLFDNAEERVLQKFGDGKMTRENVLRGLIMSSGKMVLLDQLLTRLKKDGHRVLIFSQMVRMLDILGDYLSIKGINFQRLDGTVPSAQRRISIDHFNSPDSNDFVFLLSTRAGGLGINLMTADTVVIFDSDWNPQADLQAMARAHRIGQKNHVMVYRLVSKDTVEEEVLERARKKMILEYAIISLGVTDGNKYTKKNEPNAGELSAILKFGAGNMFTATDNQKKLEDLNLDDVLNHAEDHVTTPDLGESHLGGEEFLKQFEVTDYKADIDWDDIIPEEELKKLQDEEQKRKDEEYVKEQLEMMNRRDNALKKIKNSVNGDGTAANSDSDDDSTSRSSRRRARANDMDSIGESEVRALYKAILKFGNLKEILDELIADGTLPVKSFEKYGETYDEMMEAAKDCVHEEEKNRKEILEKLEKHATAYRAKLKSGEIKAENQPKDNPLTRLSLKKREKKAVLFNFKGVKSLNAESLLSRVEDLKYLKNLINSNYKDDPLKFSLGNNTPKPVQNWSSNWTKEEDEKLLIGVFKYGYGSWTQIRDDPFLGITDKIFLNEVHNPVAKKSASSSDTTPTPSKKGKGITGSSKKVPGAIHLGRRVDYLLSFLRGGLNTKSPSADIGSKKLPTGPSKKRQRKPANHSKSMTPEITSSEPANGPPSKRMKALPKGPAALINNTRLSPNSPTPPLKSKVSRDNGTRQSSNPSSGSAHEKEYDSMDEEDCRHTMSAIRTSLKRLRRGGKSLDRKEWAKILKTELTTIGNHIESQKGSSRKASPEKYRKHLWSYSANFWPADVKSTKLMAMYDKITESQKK
Sequence of Protein translocase subunit SecA (Escherichia coli (strain K12)) (P10408 whole entry): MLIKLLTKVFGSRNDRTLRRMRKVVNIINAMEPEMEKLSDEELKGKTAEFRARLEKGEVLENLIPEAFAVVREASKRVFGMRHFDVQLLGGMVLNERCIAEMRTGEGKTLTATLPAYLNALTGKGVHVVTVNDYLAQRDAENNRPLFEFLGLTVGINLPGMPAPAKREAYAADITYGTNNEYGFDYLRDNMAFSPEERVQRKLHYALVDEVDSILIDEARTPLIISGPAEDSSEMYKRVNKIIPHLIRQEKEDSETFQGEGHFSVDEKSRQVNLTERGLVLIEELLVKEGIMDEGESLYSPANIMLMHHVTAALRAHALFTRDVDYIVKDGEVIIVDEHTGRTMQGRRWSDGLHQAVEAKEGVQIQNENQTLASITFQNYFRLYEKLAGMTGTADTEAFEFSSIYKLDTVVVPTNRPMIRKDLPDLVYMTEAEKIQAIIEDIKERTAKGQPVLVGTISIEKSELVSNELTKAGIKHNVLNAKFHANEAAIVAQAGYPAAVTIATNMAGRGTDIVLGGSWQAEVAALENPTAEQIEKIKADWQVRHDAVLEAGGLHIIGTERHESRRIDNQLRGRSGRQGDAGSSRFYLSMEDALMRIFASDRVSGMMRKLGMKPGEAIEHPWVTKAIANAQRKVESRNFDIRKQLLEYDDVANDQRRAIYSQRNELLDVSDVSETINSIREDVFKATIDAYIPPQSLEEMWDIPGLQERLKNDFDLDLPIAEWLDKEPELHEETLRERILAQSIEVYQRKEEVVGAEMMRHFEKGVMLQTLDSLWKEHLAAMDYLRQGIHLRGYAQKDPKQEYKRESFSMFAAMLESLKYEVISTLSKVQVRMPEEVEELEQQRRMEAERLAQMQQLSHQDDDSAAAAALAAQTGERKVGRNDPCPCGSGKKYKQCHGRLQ
Sequence of Sialic acid-binding Ig-like lectin 9 (Homo sapiens) (Q9Y336 whole entry): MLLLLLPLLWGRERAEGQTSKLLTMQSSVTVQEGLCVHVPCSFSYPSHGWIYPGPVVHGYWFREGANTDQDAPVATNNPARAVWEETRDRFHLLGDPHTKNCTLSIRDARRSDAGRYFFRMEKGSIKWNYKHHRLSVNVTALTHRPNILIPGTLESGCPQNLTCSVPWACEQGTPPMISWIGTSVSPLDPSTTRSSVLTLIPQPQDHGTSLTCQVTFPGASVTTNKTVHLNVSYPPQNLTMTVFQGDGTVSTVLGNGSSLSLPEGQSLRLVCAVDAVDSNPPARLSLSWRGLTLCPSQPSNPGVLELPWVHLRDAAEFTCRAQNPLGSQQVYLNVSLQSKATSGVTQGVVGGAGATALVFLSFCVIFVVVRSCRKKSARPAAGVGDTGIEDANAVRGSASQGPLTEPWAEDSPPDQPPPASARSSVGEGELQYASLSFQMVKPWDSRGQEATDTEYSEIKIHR

As for `CC(C)S(=O)(=O)NCC1CCCN(C(=O)c2cccnc2)C1` (stereo not drawn), the Percent Effect in test [1] was -1.12%; in [2], 11%; in [3], -1.03%; in test [4], -2.93%; in [5], -3.53%; in test [6], 0.455%. The Percent Effect in [7] was 21.3%; in [8] it was 15%; in test [9], 3.23%; in test [10] it was 10%; in test [11] it was -3.28%.

Consider `CC(C)n1cnc2c1C(C(=O)NCCC#N)N(Cc1ccccc1)CC2` (stereo not drawn), for which the Percent Effect is -5.9% in [1]; 16% in [2]; -5.79% in [3]; 0.457% in [4]; 4.44% in test [5]; -40% in test [6]. Besides, the Percent Effect in [7] is 14%; in test [8] it was -0.451%; in test [9] it was 2.08%; in test [10] it was 15%; in [11], -7.21%.

On to `NC(=O)c1ccc(OCC(=O)N2CCCC(n3cccn3)C2)cc1` (stereo not drawn), for which the Percent Effect in [1] is -3.58%; in test [2] it was 15.6%; in test [3] it was 6.85%; in test [4] it was 2.82%; in test [5], -2.06%; in test [6], 1.9%. The Percent Effect was 7.2% in test [7]; 1.54% in test [8]; 7.62% in [9]; 14.1% in test [10]; -7.55% in test [11].

For the molecule `Cn1ccnc1CN1CCN(CC(=O)NCC(F)(F)F)CC1`, the Percent Effect in test [1] was -2.81%; in test [2], 5.41%; in test [3], -5.23%; in [4] it was 3.2%; in test [5], -0.66%; in test [6] it was -4.01%. Further, the Percent Effect in test [7] was 0%; in [8], 11.1%; in test [9], 0.493%; in test [10], 6.17%; in [11], -3%.

With `Cc1ccc(Cl)cc1C(=O)N1CCC2(CC1)c1ccccc1[C@@H](N)[C@@H]2O`, the Percent Effect was -6.01% in test [1]; 5.41% in [2]; -7.41% in [3]; 40.2% in [4]; 9.85% in [5]; -2.38% in test [6]. For the same molecule, the Percent Effect in test [7] was determined as 19%; in test [8] it was 2.23%; in test [9], 6.88%; in [10], 12.2%; in test [11], 10.1%.

For `COc1ccccc1CNC(=O)C1=NN(c2ccc(C)cc2)C(=O)CN1`, the Percent Effect in test [1] was -2.03%; in [2] it was 13.5%; in test [3], -0.556%; in test [4], 34.6%; in test [5], -3.62%; in [6] it was -0.248%. In addition, the Percent Effect in test [7] is 15.2%; in [8] it was 98.2%; in [9], -6.45%; in test [10] it was -3.7%; in test [11], -2.26%.

Consider `CC(C)NC(=O)N1CCN(CC2CC2)CC2(CC(=O)N(C)C2)C1` (stereo not drawn), for which the Percent Effect was 0.576% in [1]; -10.8% in test [2]; 3.4% in test [3]; -6.25% in [4]; 0% in test [5]; 1.25% in test [6]. For the same molecule, the Percent Effect in [7] is 7.02%; in test [8], -5.18%; in test [9], 82.2%; in [10], -6.1%; in [11] it was 16.8%.

With `N#Cc1ccc(C(=O)N2CCn3c(Cn4cccn4)cnc3C2)cc1`, the Percent Effect in test [1] is -4.62%; in [2], 2.67%; in [3] it was 0.576%; in [4] it was 1.75%; in [5] it was -3.86%; in [6] it was -57.5%. In addition, the Percent Effect in test [7] was 5.98%; in test [8], -6.78%; in test [9], 2.08%; in test [10], 7.5%; in test [11] it was -3.56%.
